# Experimental data as given in PubChem BioAssay (NCATS).
# Results filed as inconclusive are left out. Where a call stands in place of a potency, no number is given. Activity calls are given as the source filed them. Unless noted, the call rests on the fitted dose curve; in most records, active means well fitted inhibition curve with a large enough effect; inconclusive means small, poorly fitted or top-dose-only effect; inactive means flat fitted curve, though single readings scatter.
# Columns and labels:
# [1] = molecular target: Cytochrome P450 1A2 (Homo sapiens) (UniProt P05177); experiment: p450-cyp1a2 (AID 410; calls by dose curve; further: potency means the concentration at half of the fitted maximal effect); settings: recombinant CYP1A2, luciferin-ME demethylation, luminescence; series mostly up to 25.6 µM
# In short: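 O-Demethylation of luciferin 6' methyl ether by human CYP1A2 is monitored as luciferase luminescence. Substrate sits at Km (100uM); enzyme is 20nM. Values are scaled to 57 uM furafylline as maximal inhibition.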
# [2] = Stat Signaling Pathway (AID 446; active means well fitted curve in either direction with a large enough effect, not every such curve was filed as active;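 further: ME-180 cervical cancer cells given 40 pM IL-6 alongside compound; SIE-controlled beta-lactamase reporter measured as 460/530 nm FRET emission ratio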); settings: ME-180 (cervical carcinoma) SIE beta-lactamase reporter, IL-6 stimulated, 5 h; series mostly up to 17.2 µM
# In short: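 FRET read-out (405 nm excitation, 460/530 nm emission) of a beta-lactamase reporter under a STAT-inducible element in ME-180 cervical carcinoma cells. Cells with compound receive 40 pM IL-6 for 5 h. Values are normalised to AC90 stimulation and AC90 JAK-inhibitor controls.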
# [3] = molecular target: Glucocorticoid receptor (Homo sapiens) (UniProt P04150); experiment: GR-GFP Redistribution (AID 450;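 active means compounds whose dose series gives a full or clear partial fitted curve of increased nuclear translocation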; further: potency means the concentration at half of the fitted maximal effect); settings: U2OS GR-GFP nuclear translocation, laser cytometry, 2 h
# [4] = molecular target: Glucocorticoid receptor (Homo sapiens) (UniProt P04150); experiment: GR-EFC Redistribution (AID 451; calls by dose curve; further: potency means the concentration at half of the fitted maximal effect); settings: CHO-K1 GR-EFC translocation, beta-gal luminescence, 2 h
# In short: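 Translocation of GR-ED fusion to nuclear EA restores b-gal, read by luminescence after 1 h room-temperature detection. Engineered CHO-K1 biosensor cells, 1,000/well, exposed 2 h at 37 C to titrations up to 46 uM final.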
# [5] = molecular target: Mitogen-activated protein kinase 10 (Mus musculus) (UniProt Q61831); experiment: JNK3 AlphaScreen Assay (AID 530; active means well fitted curve in either direction with a large enough effect, not every such curve was filed as active;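 further: kinase came from lysate of stimulated human HepG2 cells; signal reports phosphorylation of biotinylated GST-cJun 1-79 at Ser73 with 10 µM ATP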); settings: JNK3 lysate, c-Jun phosphorylation; series mostly up to 25.6 µM
# In short: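 qHTS titrations with 15 min compound pre-incubation before adding ATP (10 uM final). Read-out: AlphaScreen of Ser73-phosphorylated biotin-GST-cJun using HepG2 lysate JNK3 activated by IL-1β and TNFα.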
# [6] = molecular target: 3',5'-cyclic-AMP phosphodiesterase 4B (Homo sapiens) (UniProt Q07343); experiment: qHTS Assay for Inhibitors of PDE-IV (AID 607; active means well fitted activation curve with a large enough effect in the main read-out, with a control signal flat, not every such curve was filed as active); settings: HEK293 ACTOne CNG channel cells, membrane potential fluorescence; series mostly up to 22.9 µM
# In short: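 Cell-based read-out of cAMP via a modified cyclic nucleotide-gated channel and membrane potential dye (535/590 nm) in HEK293 cells expressing PDE4 endogenously. Compounds tested up to 22.9 uM final; 100 uM RO 20-1724 reference.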
# [7] = qHTS Assay for Lipid Storage Modulators (AID 1519; calls by dose curve); settings: Drosophila S3 cells, BODIPY lipid droplet/cell ratio, laser cytometry, cells loaded with oleic acid
# In short: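 Cells seeded at 5,000 per well were treated with compounds over a concentration series and loaded with oleic acid (400 uM, as added). Lipid droplet fluorescence (488 nm excitation, 500-530 nm channel) was read by laser-scanning cytometry and normalized to 20 uM Triacsin C.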
# [8] = molecular target: Luciferin 4-monooxygenase (Photinus pyralis) (UniProt P08659); experiment: Biochemical firefly luciferase enzyme assay for NPC (AID 624030);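 further: purified P. pyralis luciferase at 10 nM with luciferin and ATP substrate; nearly all actives have a fitted effect of over 70% in size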; settings: purified P. pyralis luciferase, luminescence, 5 min; series mostly up to 24.9 µM
# In short: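 Direct inhibition of firefly luciferase enzyme (10 nM final, 50 mM Tris Acetate) assessed by luminescence within 5 minutes. Percent activity scaled between DMSO and PTC124 positive control, with concentration-effect curves classified by fit quality and response.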
# [9] = qHTS profiling for inhibitors of Plasmodium falciparum proliferation (AID 504749); further: nearly all actives have a fitted effect of over 60% in size; further: potency means the concentration at half of the fitted maximal effect; settings: P. falciparum in erythrocytes, SYBR Green DNA, 72 h, at 12.8 µM (top of the series)
# In short: (§1)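 SYBR Green fluorescence of parasite DNA, read after lysis and overnight dark incubation, measured growth over 72 h in erythrocyte culture at 0.3% parasitemia and 2.5% hematocrit. Data normalised to DMSO and 0.29 uM artemisinin, with plate-drift correction.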
# C2A = experiment: as above; settings: P. falciparum in erythrocytes, SYBR Green DNA, 72 h; series mostly up to 12.8 µM
# In short: as §1
# CP238 = experiment: as above; settings: P. falciparum in erythrocytes, SYBR Green DNA, 72 h; series mostly up to 12.8 µM
# In short: as §1
# CP256 = experiment: as above; settings: P. falciparum in erythrocytes, SYBR Green DNA, 72 h; series mostly up to 12.8 µM
# In short: as §1
# FAB9 = experiment: as above; settings: P. falciparum in erythrocytes, SYBR Green DNA, 72 h; series mostly up to 12.8 µM
# In short: as §1
# JCK = experiment: as above; settings: P. falciparum in erythrocytes, SYBR Green DNA, 72 h; series mostly up to 12.8 µM
# In short: as §1
# PC49 = experiment: as above; settings: P. falciparum in erythrocytes, SYBR Green DNA, 72 h; series mostly up to 12.8 µM
# In short: as §1
# SC27B = experiment: as above; settings: P. falciparum in erythrocytes, SYBR Green DNA, 72 h; series mostly up to 12.8 µM
# In short: as §1
# W2 = experiment: as above; settings: P. falciparum in erythrocytes, SYBR Green DNA, 72 h; series mostly up to 12.8 µM
# In short: as §1
# [10] = NFAT Signaling Pathway (AID 444; active means well fitted curve in either direction with a large enough effect, not every such curve was filed as active;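 further: carbachol stimulus at about its EC50 of 1 µM final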); settings: Jurkat NFAT-bla M1, carbachol, beta-lactamase ratio, 5 h; at 17.2 µM (top of the series) unless noted
# In short: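 Read-out: CCF4 FRET ratio (460 nm/530 nm) after 1 h RT dye loading, used for %activity and AC50 from titration series. Cells: Jurkat NFAT-β-lactamase/M1 line, treated with compound plus 1 uM carbachol for 5 h, 37 °C.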
# [11] = molecular target: Ubiquitin carboxyl-terminal hydrolase 1 (Homo sapiens) (UniProt O94782); experiment: Inhibitors of USP1/UAF1: Pilot qHTS (AID 504865); settings: purified USP1/UAF1, Ub-rhodamine cleavage fluorescence; series mostly up to 114 µM;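 further: rhodamine fluorescence freed from ubiquitin-rhodamine substrate followed over time; top concentration of the series differs between compounds; nearly all actives have a fitted effect of over 35% in size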
# In short: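 Deubiquitinase activity followed as kinetic rhodamine fluorescence release from 150 nM Ub-Rho. 1 nM USP1/UAF1 with compound, after 15 min room-temperature preincubation, in HEPES pH 7.8 buffer containing TCEP, EDTA, BSA and Tween-20.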
# [12] = measured here: cell count channel max response
# [13] = measured here: lipid channel max response
# Cytochrome P450 1A2 (Homo sapiens), sequence (P05177 whole entry, looked up): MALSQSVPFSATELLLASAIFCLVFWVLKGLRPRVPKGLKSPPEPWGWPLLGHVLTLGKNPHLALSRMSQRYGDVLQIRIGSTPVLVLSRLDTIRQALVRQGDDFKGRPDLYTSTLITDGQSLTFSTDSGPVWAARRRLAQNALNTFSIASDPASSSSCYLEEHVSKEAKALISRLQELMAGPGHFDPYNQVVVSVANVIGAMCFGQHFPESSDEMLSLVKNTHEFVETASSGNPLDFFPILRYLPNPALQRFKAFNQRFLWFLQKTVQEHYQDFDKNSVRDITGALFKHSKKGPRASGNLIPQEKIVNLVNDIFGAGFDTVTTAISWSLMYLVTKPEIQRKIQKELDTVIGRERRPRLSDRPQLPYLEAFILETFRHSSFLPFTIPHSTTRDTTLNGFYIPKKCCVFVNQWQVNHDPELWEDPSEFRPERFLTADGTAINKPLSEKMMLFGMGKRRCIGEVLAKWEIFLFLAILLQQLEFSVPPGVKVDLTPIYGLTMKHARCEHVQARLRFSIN
# Ubiquitin carboxyl-terminal hydrolase 1 (Homo sapiens), sequence (O94782 whole entry, looked up): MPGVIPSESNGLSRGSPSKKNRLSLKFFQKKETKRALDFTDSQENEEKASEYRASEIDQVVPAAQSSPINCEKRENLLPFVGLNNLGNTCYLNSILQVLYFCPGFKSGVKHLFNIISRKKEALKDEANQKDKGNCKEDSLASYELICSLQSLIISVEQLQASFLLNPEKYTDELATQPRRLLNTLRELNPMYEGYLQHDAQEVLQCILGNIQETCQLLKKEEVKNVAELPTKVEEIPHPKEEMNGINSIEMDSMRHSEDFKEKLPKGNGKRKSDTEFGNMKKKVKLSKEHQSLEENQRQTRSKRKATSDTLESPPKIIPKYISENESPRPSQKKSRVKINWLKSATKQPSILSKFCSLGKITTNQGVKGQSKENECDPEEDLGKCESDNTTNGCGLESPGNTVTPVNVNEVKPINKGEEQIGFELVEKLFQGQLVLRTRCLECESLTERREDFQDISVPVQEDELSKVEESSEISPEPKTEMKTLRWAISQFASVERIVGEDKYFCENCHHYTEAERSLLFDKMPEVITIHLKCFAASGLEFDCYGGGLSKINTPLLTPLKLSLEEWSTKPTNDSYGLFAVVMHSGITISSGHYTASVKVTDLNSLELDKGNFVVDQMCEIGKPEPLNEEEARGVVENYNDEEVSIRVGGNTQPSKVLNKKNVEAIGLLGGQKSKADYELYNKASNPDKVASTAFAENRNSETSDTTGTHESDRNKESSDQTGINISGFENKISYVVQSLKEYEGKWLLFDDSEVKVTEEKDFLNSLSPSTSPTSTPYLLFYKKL
# Luciferin 4-monooxygenase (Photinus pyralis), sequence (P08659 whole entry, looked up): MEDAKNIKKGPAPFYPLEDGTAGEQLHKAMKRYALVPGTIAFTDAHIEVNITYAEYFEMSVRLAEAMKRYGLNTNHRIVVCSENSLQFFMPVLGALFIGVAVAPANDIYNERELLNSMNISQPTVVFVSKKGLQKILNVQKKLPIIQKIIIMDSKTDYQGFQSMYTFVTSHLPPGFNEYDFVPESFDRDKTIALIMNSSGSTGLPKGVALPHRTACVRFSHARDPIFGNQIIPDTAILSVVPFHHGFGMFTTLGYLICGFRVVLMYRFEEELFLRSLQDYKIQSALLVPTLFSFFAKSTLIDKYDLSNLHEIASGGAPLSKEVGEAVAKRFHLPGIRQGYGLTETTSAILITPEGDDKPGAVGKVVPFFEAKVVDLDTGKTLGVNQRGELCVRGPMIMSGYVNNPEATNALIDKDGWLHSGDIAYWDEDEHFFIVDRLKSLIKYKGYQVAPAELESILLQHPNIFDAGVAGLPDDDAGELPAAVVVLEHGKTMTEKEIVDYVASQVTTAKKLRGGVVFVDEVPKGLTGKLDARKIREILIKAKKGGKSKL
# 3',5'-cyclic-AMP phosphodiesterase 4B (Homo sapiens), sequence (Q07343 whole entry, looked up): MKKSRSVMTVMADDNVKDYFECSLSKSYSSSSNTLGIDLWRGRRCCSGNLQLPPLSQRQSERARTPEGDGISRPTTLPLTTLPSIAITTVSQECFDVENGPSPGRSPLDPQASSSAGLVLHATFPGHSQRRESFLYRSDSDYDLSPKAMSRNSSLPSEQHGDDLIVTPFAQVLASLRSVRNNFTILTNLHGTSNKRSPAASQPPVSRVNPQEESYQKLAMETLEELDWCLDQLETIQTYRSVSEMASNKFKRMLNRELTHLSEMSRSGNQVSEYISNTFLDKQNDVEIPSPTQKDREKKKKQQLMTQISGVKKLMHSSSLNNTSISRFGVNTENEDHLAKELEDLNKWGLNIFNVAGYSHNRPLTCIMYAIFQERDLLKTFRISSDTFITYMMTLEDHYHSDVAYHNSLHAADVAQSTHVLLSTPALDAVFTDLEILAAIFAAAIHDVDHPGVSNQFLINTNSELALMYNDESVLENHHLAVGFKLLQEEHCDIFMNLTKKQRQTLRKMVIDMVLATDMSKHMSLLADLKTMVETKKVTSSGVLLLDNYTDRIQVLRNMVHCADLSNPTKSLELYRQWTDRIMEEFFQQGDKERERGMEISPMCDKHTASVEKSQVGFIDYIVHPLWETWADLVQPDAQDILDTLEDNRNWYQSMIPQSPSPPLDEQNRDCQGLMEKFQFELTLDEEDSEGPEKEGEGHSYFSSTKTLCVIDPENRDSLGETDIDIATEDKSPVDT
# Glucocorticoid receptor (Homo sapiens), sequence (P04150 whole entry, looked up, the tested form may be a part): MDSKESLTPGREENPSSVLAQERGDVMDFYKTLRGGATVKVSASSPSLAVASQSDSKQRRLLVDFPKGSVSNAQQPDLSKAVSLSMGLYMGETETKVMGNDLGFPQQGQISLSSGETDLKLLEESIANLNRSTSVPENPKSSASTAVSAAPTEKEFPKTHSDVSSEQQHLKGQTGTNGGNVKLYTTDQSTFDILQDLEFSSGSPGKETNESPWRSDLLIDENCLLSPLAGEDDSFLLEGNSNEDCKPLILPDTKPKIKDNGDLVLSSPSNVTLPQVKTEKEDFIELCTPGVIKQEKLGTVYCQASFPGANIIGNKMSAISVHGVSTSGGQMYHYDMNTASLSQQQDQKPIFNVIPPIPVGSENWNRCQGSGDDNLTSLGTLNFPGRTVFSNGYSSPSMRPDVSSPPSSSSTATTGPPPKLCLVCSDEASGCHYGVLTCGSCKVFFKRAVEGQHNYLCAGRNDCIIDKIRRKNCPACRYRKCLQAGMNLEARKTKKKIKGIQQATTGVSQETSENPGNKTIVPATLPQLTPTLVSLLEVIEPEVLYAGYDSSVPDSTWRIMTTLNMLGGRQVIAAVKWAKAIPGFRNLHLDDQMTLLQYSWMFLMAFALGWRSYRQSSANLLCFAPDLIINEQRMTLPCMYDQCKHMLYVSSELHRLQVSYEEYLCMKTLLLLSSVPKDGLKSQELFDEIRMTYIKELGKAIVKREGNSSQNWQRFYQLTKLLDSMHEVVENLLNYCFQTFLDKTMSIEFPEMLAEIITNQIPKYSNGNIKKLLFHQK
compound,measurement,setting,value
CC=C(/C(=C/C)c1ccc(O)cc1)c1ccc(O)cc1,Potency,[1],15.8 µM (active)
same,outcome,[2],inactive
same,Potency,[3],> 20.6 µM (inactive)
same,Potency,[4],> 20.6 µM (inactive)
same,Potency,[5],inactive
same,outcome,[6],inactive
same,"activity change, negative = inhibition",[7]; at 25.7 µM (top of the series),-3.26% (inactive)
same,max response,[7]; [12],-14.6%
same,max response,[7]; [13],-18.3%
same,Potency,[8],inactive
same,"activity, negative = inhibition",[9]; parasite line A,-1.05% (inactive)
same,"activity, negative = inhibition",[9]; parasite line B,-9.06% (inactive)
same,Potency,C2A,inactive
same,Potency,CP238,inactive
same,Potency,CP256,inactive
same,Potency,FAB9,inactive
same,Potency,JCK,inactive
same,Potency,PC49,inactive
same,Potency,SC27B,inactive
same,Potency,W2,inactive
CCCC[C@H](CC)CN1CN(C[C@@H](CC)CCCC)CC(C)(N)C1,Potency,[1],inactive
same,"activity change, negative = inhibition",[10],-26.2% (inactive)
same,outcome,[2],inactive
same,outcome,[6],inactive
same,"activity change, negative = inhibition",[7]; at 25.7 µM (top of the series),-1.27% (inactive)
same,max response,[7]; [12],0.881%
same,max response,[7]; [13],-2.09%
same,Potency,[8],inactive
same,"activity, negative = inhibition",[9]; parasite line A,-5.01% (inactive)
same,"activity, negative = inhibition",[9]; parasite line B,14.7% (inactive)
same,Potency,C2A,inactive
same,Potency,CP238,inactive
same,Potency,CP256,inactive
same,Potency,FAB9,inactive
same,Potency,JCK,inactive
same,Potency,PC49,inactive
same,Potency,SC27B,inactive
FC(F)(F)c1ccccc1-c1ccc2ncnc(NC3CCNCC3)c2c1,Potency,[1],20 µM (active)
same,"activity change, negative = inhibition",[10],2.61% [at 7.69 µM] (inactive)
same,outcome,[2],inactive
same,Potency,[3],> 46 µM (inactive)
same,Potency,[4],> 46 µM (inactive)
same,Potency,[5],inactive
same,outcome,[6],inactive
same,"activity change, negative = inhibition",[7]; at 57.5 µM (top of the series),-0.848% (inactive)
same,max response,[7]; [12],8.99%
same,max response,[7]; [13],6.31%
same,Potency,[11],inactive
CN1CCCN([C@@H](c2ccccc2)c2ccc(Cl)cc2)CC1,Potency,[1],inactive
same,outcome,[2],inactive
same,Potency,[4],> 20.6 µM (inactive)
same,Potency,[5],inactive
same,"activity change, negative = inhibition",[7]; at 25.7 µM (top of the series),-4.42% (inactive)
same,max response,[7]; [12],4.14%
same,max response,[7]; [13],1.38%
same,Potency,[11],inactive
C[C@@H](Cc1cccc(C(F)(F)F)c1)NCCOC(=O)c1ccccc1,Potency,[1],0.794 µM (active)
same,"activity change, negative = inhibition",[10],-24.1% (inactive)
same,outcome,[2],inactive
same,Potency,[3],> 20.6 µM (inactive)
same,Potency,[4],> 20.6 µM (inactive)
same,Potency,[5],inactive
same,"activity change, negative = inhibition",[7]; at 25.7 µM (top of the series),-1.81% (inactive)
same,max response,[7]; [12],-19.2%
same,max response,[7]; [13],-18.4%
same,Potency,[11],inactive
C[N+]12CCC(CC1)[C@@H](OC(=O)C(O)(c1ccccc1)c1ccccc1)C2,Potency,[1],inactive
same,"activity change, negative = inhibition",[10],-57.3% (active)
same,outcome,[2],inactive
same,Potency,[3],> 20.6 µM (inactive)
same,outcome,[6],inactive
same,"activity change, negative = inhibition",[7]; at 25.7 µM (top of the series),-3.29% (inactive)
same,max response,[7]; [12],-12.1%
same,max response,[7]; [13],-15%
same,Potency,[8],inactive
same,"activity, negative = inhibition",[9]; parasite line A,11.6% (inactive)
same,"activity, negative = inhibition",[9]; parasite line B,16% (inactive)
same,Potency,C2A,inactive
same,Potency,CP238,inactive
same,Potency,CP256,inactive
same,Potency,FAB9,inactive
same,Potency,JCK,inactive
same,Potency,PC49,inactive
same,Potency,SC27B,inactive
same,Potency,W2,inactive
NS(=O)(=O)c1cc2c(cc1C(F)(F)F)N[C@H](Cc1ccccc1)NS2(=O)=O,Potency,[1],15.8 µM (active)
same,"activity change, negative = inhibition",[10],17.7% (inactive)
same,outcome,[2],inactive
same,Potency,[5],inactive
same,outcome,[6],inactive
same,"activity change, negative = inhibition",[7]; at 25.7 µM (top of the series),1.42% (inactive)
same,max response,[7]; [12],-8.69%
same,max response,[7]; [13],-8.81%
same,Potency,[8],inactive
same,"activity, negative = inhibition",[9]; parasite line A,-1.91% (inactive)
same,Potency,C2A,inactive
same,Potency,CP238,inactive
same,Potency,CP256,inactive
same,Potency,FAB9,inactive
same,Potency,JCK,inactive
same,Potency,PC49,inactive
same,Potency,SC27B,inactive
same,Potency,W2,inactive
CCC(=O)[C@@]1(C)[C@H](C)C[C@@H]2[C@@H]3CCC4=CC(=O)C=C[C@@]4(C)[C@H]3[C@H](O)C[C@]21C,Potency,[1],inactive
same,outcome,[2],inactive
same,Potency,[3],0.000592 µM (active)
same,Potency,[4],0.00311 µM (active)
same,Potency,[5],inactive
same,outcome,[6],inactive
same,"activity change, negative = inhibition",[7]; at 25.7 µM (top of the series),-1.25% (inactive)
same,max response,[7]; [12],-14.6%
same,max response,[7]; [13],-19.8%
same,"activity, negative = inhibition",[9]; parasite line A,-6.51% (inactive)
same,"activity, negative = inhibition",[9]; parasite line B,3.51% (inactive)
same,Potency,C2A,inactive
same,Potency,CP238,inactive
same,Potency,CP256,inactive
same,Potency,FAB9,inactive
same,Potency,JCK,inactive
same,Potency,PC49,inactive
same,Potency,SC27B,inactive
same,Potency,W2,5.1 µM (active)
CO[C@]1(NC(=O)Cc2cccs2)C(=O)N2C(C(=O)O)=C(COC(N)=O)CS[C@H]21,Potency,[1],inactive
same,"activity change, negative = inhibition",[10],3.7% (inactive)
same,outcome,[6],inactive
same,"activity change, negative = inhibition",[7]; at 25.7 µM (top of the series),2.57% (inactive)
same,max response,[7]; [12],-2.6%
same,max response,[7]; [13],0.943%
same,Potency,[11],inactive
C=C(C)[C@H]1CC[C@]2(CO)CC[C@]3(C)[C@@H](CC[C@H]4[C@@]5(C)CC[C@@H](O)C(C)(C)[C@@H]5CC[C@@]43C)[C@H]12,Potency,[1],inactive
same,"activity change, negative = inhibition",[10],-4.45% (inactive)
same,outcome,[2],inactive
same,Potency,[3],> 20.6 µM (inactive)
same,Potency,[5],inactive
same,outcome,[6],inactive
same,"activity change, negative = inhibition",[7]; at 25.7 µM (top of the series),-10.7% (inactive)
same,max response,[7]; [12],-12.9%
same,max response,[7]; [13],-22.1%
